# The supplement of paper PMC8253809
# System: SUDIPGVI (diffuse intrinsic pontine glioma line)
# Assay: growth inhibition (% activity, log2 RLU normalised to DMSO / staurosporine); higher = more growth inhibition
# Conditions: 33 µM
# Outline: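 pHGG cell lines and H9-derived neural stem cells were grown on Geltrex-coated 384-well plates. Approved drugs were added by pin tool at a single final concentration of about 33 μM, in triplicate, for 7 days at 37 °C, 5% CO2. CellTiter-Glo luminescence was log2-transformed and normalised per plate to % activity between solvent and positive control wells. The growth-inhibition value is the median over replicates.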
row,Structure (SMILES),growth inhibition [%]
1,C[N+](C)(C)CCCCCCCCCC[N+](C)(C)C,4.87
2,CC(=O)O[C@H]1C[C@@H]2CC[C@@H]3[C@H](CC[C@@]4(C)[C@H]3C[C@H]([N+]3(C)CCCCC3)[C@@H]4OC(C)=O)[C@@]2(C)C[C@@H]1[N+]1(C)CCCCC1,0.196
3,CN(C)C(=O)Oc1ccc[n+](C)c1,1.15
4,CN1c2ccccc2C(NCCCCCCC(=O)O)c2ccc(Cl)cc2S1(=O)=O (configuration not stated),-1.84
5,O=c1[nH]c2ccccc2n1CCCN1CCC(n2c(=O)[nH]c3cc(Cl)ccc32)CC1,-2.62
6,C[N+]1(C)CCCC(OC(=O)C(O)(c2ccccc2)c2ccccc2)C1 (configuration not stated),-2.44
7,CNC1CC(N)C(O)C(OC2OC(CO)C(O)C3OC4(OC(C(N)CO)C(O)C(O)C4O)OC23)C1O (configuration not stated),1.16
8,CN1C(=O)CCS(=O)(=O)C1c1ccc(Cl)cc1 (configuration not stated),-0.17
9,CN(C)C(=O)Oc1cccc([N+](C)(C)C)c1,-1.83
10,CCC1=C[C@H]2CN3CCc4c([nH]c5ccccc45)[C@](C(=O)OC)(C2)[C@H]13,-1.41
11,NCC(O)c1ccc(O)cc1 (configuration not stated),-3.26
12,CCCN1C[C@H](CSC)C[C@@H]2c3cccc4[nH]cc(c34)C[C@H]21,0.348
13,CN1C(=O)COc2c(C(=O)NC3CN4CCC3CC4)cc(Cl)cc21 (configuration not stated),3.53
14,Cn1c(CCCC(=O)O)nc2cc(N(CCCl)CCCl)ccc21,1.43
15,CC(=O)OC12COC1CC(O)C1(C)C(=O)C(O)C3=C(C)C(O)CC(O)(C(OC(=O)c4ccccc4)C21)C3(C)C (configuration not stated),1.87
16,CC(=O)OC1CN2CCC1CC2 (configuration not stated),1.26
17,CC[C@@]1(O)C(=O)OCc2c1cc1n(c2=O)Cc2cc3ccccc3nc2-1,2.42
